Source: PubChem BioAssay (several laboratories)
Bcl-xL primary: Bcl-xL (human) inhibition. 0.7% of 320,000 active. Q07817. inhibition, % at 10.9 µM. GST-Bcl-xL / FITC-Bim BH3 peptide fluorescence polarization. AID 2129;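 active = inhibition above the mean of all tested compounds plus 3 SD, cutoff set per campaign, cut at about 30% in these data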;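 also: 0% = DMSO wells and 100% = unlabeled Bim-BH3 peptide competitor; inhibitors lower millipolarization by displacing the labeled peptide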
Target sequence (Q07817 whole entry, looked up): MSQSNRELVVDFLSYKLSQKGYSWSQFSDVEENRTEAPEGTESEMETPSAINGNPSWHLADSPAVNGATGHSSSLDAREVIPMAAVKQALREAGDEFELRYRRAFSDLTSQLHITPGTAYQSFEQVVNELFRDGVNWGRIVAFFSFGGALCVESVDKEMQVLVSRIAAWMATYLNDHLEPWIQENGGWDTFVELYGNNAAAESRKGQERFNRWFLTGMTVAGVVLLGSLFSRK
MEX-5 binding: C. elegans MEX-5 TCR-2 RNA binding activity. Q9XUB2. MEX-5/FITC-TCR2 RNA binding, fluorescence polarization; active compounds read low. activity score (negative = inhibition of binding), % at 10 µM. 0.38% of 300,000 active. AID 1832;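 active = inhibition past about -25% in most replicates, and total fluorescence under double the plate's negative control median, limit read from the data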;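 also: 0% = DMSO and -100% = 5 µM competing unlabeled TCR2 RNA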
Target sequence (Q9XUB2 whole entry, looked up): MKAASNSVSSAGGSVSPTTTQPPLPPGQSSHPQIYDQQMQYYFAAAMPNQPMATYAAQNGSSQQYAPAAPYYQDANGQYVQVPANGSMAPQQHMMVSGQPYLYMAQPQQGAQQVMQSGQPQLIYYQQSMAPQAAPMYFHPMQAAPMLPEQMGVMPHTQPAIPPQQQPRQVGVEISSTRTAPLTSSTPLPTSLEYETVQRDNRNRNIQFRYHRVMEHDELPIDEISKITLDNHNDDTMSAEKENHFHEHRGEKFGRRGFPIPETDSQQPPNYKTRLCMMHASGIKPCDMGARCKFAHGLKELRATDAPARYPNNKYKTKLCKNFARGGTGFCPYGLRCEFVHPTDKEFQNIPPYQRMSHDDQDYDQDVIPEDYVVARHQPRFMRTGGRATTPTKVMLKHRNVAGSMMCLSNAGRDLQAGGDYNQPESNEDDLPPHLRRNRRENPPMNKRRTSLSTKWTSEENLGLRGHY
GLD-1 TGE inh: GLD-1-TGE RNA interaction inhibition (C. elegans) | Q17339 | purified GLD-1 + fluorescein TGE RNA, fluorescence polarization | inhibition, % at 5.96 µM | 0.44% of 320,000 active | AID 2280;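 active = percent inhibition above a per-plate cutoff, the plate mean of test compounds plus 3 SD, cut at about 30% in these data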;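 also: 0% = DMSO wells with GLD-1 and probe and 100% = wells lacking GLD-1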
E coli Lon inh: E. coli protease La inhibition | inhibition, % at 7.94 µM | P0A9M0 | 0.42% of 360,000 active | purified E. coli Lon protease, fluorescence polarization; in the data active = inhibition above about 13%, passing the limit was not always enough;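 also: 0% = enzyme with probe and DMSO and 100% = no enzyme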
MCL1-BIM inh: inhibitors of human MCL1 binding to BIM-BH3 peptide; inhibition, % at 10.9 µM; Q07820; AID 2057; GST-MCL1 / FITC-Bim-BH3 fluorescence polarization; 0.68% of 320,000 active;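 active = inhibition above the mean inhibition of all tested compounds plus 3 SD, set per campaign, cut at about 40% in these data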;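 also: 0% = DMSO wells and 100% = unlabeled Bim-BH3 peptide control; higher means more loss of mP so more displacement of Bim peptide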
BCLXL inh confirm: counter-screen for MCL1 inhibitors: confirmation of human Bcl-xL inhibitors | 54% of 1,700 active | shares compounds with MCL1-BIM inh | GST-Bcl-xL / FITC-Bim BH3 peptide FP binding | inhibition, % at 10.9 µM;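 active = inhibition above a cutoff equal to the mean inhibition of all tested compounds plus 3 SD, cut at about 30% in these data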;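 also: 0% = DMSO wells and 100% = unlabeled Bim BH3 control peptide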
MCL1 BIM confirm: confirmation of human MCL1 and BIM-BH3 interaction inhibitors. shares compounds with MCL1-BIM inh. GST-MCL1 / FITC-Bim-BH3 fluorescence polarization. inhibition, % at 10.9 µM. 61% of 1,700 active;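 active = inhibition above the average of all tested compounds plus 3 SD, cut at about 40% in these data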;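 also: 0% = DMSO wells and 100% = unlabeled Bim-BH3 control peptide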
GLD1 RNA confirm: confirmation of C. elegans GLD-1 TGE RNA binding inhibitors; shares compounds with GLD-1 TGE inh; GLD-1/FL-TGE RNA fluorescence polarization, biochemical; inhibition, % at 5.96 µM; 10% of 550 active;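 active = average inhibition across triplicates above the hit cutoff set in the primary screen, cut at about 32% in these data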;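 also: 0% = GLD-1 with RNA probe and DMSO and 100% = wells lacking GLD-1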
eLon confirm: E. coli Lon inhibition confirmation; 31% of 1,400 active; shares compounds with E coli Lon inh; purified E. coli Lon, fluorescence polarization; inhibition, % at 7.94 µM; in the data active = inhibition above about 16%;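 also: 0% = enzyme with probe and DMSO and 100% = no enzyme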
The depositor's hits bear a star. An excerpt weighted towards active compounds, which were near 1.4% of everything screened.

Results for CNc1ccccc1 ?
Bcl-xL primary: 4; GLD-1 TGE inh: 1; E coli Lon inh: 7; MCL1-BIM inh: 4

How did O=c1[nH]nc(CNc2ccc(O)cc2)c2ccccc12 do in these assays?
Bcl-xL primary: 79*; MEX-5 binding: -52*; GLD-1 TGE inh: 89*; E coli Lon inh: 51*; MCL1-BIM inh: 76*; BCLXL inh confirm: 51*; MCL1 BIM confirm: 41*; eLon confirm: -11

How did Cc1ccc(NC(=O)CS(=O)CC(=O)Nc2ccccc2-c2ccc(C)o2)cc1 (stereo unspecified) do in these assays?
Bcl-xL primary: 72*; MEX-5 binding: 1; GLD-1 TGE inh: 66*; E coli Lon inh: 114*; MCL1-BIM inh: 88*; BCLXL inh confirm: 10; MCL1 BIM confirm: 9; GLD1 RNA confirm: 6; eLon confirm: 0

What do the screens show for `COc1cc2c(cc1OC)C(c1ccc(-c3cc(Cl)ccc3Cl)o1)=NCC2`?
Bcl-xL primary: -1; MEX-5 binding: -1; GLD-1 TGE inh: -10; E coli Lon inh: -6; MCL1-BIM inh: -17

What do the screens show for `Cc1cccc(NC(=O)CSc2nnc(-c3ccco3)c(-c3ccco3)n2)c1C`?
Bcl-xL primary: 25; MEX-5 binding: -14; GLD-1 TGE inh: 3; E coli Lon inh: 89*; MCL1-BIM inh: 41*; BCLXL inh confirm: 98*; MCL1 BIM confirm: 141*; eLon confirm: 2

What do the screens show for `CC1(C(=O)O)CCCN1C(=O)c1cc2ccccc2s1` (stereo unspecified)?
E coli Lon inh: -2

What do the screens show for `Cc1cc(=O)oc2c(CN3CCC(C)CC3)c(O)c(Cl)cc12`?
Bcl-xL primary: 105*; MEX-5 binding: -40*; GLD-1 TGE inh: 119*; E coli Lon inh: 25*; MCL1-BIM inh: 142*; BCLXL inh confirm: 80*; MCL1 BIM confirm: 113*; eLon confirm: 39*

What do the screens show for `CCCCN1C[C@H](Cc2ccccc2)[C@@H](CC(=O)NC)C1=O`?
E coli Lon inh: -4

What do the screens show for `Cc1csc(SCc2c(C(=O)O)oc3ccccc23)n1`?
Bcl-xL primary: 107*; MEX-5 binding: 1; GLD-1 TGE inh: 62*; E coli Lon inh: -6; MCL1-BIM inh: 125*; BCLXL inh confirm: 6; MCL1 BIM confirm: 4; GLD1 RNA confirm: -2

Results for O=c1[nH]c(=S)[nH]c2c1C(c1ccc(F)cc1)OC(CCC(F)(F)F)C2 (stereo unspecified) ?
E coli Lon inh: -2

How did Cc1cc(=O)oc2c(CN3CCCC3)c(O)c(Cl)cc12 do in these assays?
Bcl-xL primary: 25; MEX-5 binding: -9; GLD-1 TGE inh: 30; E coli Lon inh: 1; MCL1-BIM inh: 26

How did O=C1c2ccccc2C(=O)c2c1cccc2N(CCO)CCO do in these assays?
Bcl-xL primary: 72*; MEX-5 binding: -42*; GLD-1 TGE inh: 46*; E coli Lon inh: 27*; MCL1-BIM inh: 65*; BCLXL inh confirm: 58*; MCL1 BIM confirm: 77*; GLD1 RNA confirm: 50*; eLon confirm: 20*

How did O=C(Nc1ccc2cn[nH]c2c1)c1c(Cl)cccc1Cl do in these assays?
Bcl-xL primary: 5; MEX-5 binding: 0; GLD-1 TGE inh: 1; E coli Lon inh: -7; MCL1-BIM inh: -6

What do the screens show for `Cc1cc2ncn(-c3ncccc3[N+](=O)[O-])c2cc1C`?
Bcl-xL primary: 85*; MEX-5 binding: -9; GLD-1 TGE inh: 80*; E coli Lon inh: 25*; MCL1-BIM inh: 102*; BCLXL inh confirm: 23; MCL1 BIM confirm: 34; eLon confirm: 1

How did COC(=O)N1CCCCC1c1cc(C(=O)Nc2ccccc2Cl)no1 (stereo unspecified) do in these assays?
E coli Lon inh: -3

What do the screens show for `Cc1cc(C)n(-c2ccc(C(=O)OC(C)C(=O)Nc3ccc(C(N)=O)cc3)cc2)n1` (stereo unspecified)?
E coli Lon inh: -5

How did CC1(C)CC[C@]2(C(=O)n3ccnc3)CC[C@]3(C)[C@H](C(=O)C=C4[C@@]5(C)C=C(C#N)C(=O)C(C)(C)[C@@H]5CC[C@]43C)[C@@H]2C1 do in these assays?
E coli Lon inh: -4

How did C[C@@H]1O[C@H](C2CCCCC2)Cc2[nH][nH]c(=O)c21 do in these assays?
E coli Lon inh: -5

Results for CCOc1ccc(C2C=C(c3ccc(C)cc3)Nc3nnnn32)cc1 (stereo unspecified) ?
Bcl-xL primary: 59*; MEX-5 binding: 1; GLD-1 TGE inh: 33*; E coli Lon inh: 24*; MCL1-BIM inh: 50*; BCLXL inh confirm: 39*; MCL1 BIM confirm: 57*; eLon confirm: -2

Results for CC1(OC(=O)c2ccc(Cl)nc2)C(=O)C=C2C=C(c3ccc(C#N)cc3)OC=C2C1=O (stereo unspecified) ?
Bcl-xL primary: 19; MEX-5 binding: inconclusive; GLD-1 TGE inh: 17; MCL1-BIM inh: 17

How did CCOc1cc2[nH]c(=S)n(CCOC)c(=O)c2cc1OCC do in these assays?
Bcl-xL primary: 2; MEX-5 binding: -1; GLD-1 TGE inh: 0; E coli Lon inh: 6; MCL1-BIM inh: 0

What do the screens show for `CC(=O)c1c2c3c(c(Br)ccc3n(C)c1=O)C(=O)c1ccccc1-2`?
Bcl-xL primary: 67*; MEX-5 binding: -4; GLD-1 TGE inh: 57*; E coli Lon inh: 50*; MCL1-BIM inh: 64*; BCLXL inh confirm: 42*; MCL1 BIM confirm: 43*; eLon confirm: 21*

What do the screens show for `COc1ccc(C(=O)Nc2nnc(Cc3cccs3)s2)cc1OC`?
Bcl-xL primary: 4; MEX-5 binding: 0; GLD-1 TGE inh: 0; E coli Lon inh: 9; MCL1-BIM inh: -9

Results for CCCC(=O)NCc1ccc2c(c1)cc(C)n2C ?
Bcl-xL primary: 48*; MEX-5 binding: -4; GLD-1 TGE inh: 54*; E coli Lon inh: 2; MCL1-BIM inh: 52*; BCLXL inh confirm: 11; MCL1 BIM confirm: 4; GLD1 RNA confirm: 10

How did OCCC1CN(Cc2cccc3nccnc23)CCN1Cc1ccc(F)cc1 (stereo unspecified) do in these assays?
Bcl-xL primary: 60*; MEX-5 binding: -1; GLD-1 TGE inh: 46*; E coli Lon inh: -2; MCL1-BIM inh: 60*; BCLXL inh confirm: 9; MCL1 BIM confirm: 7; GLD1 RNA confirm: -1
